Reference: PubChem BioAssay AID1159580 (chemical genetic matrix, 2015)
Hit rate of the full screen: of about 5,500 compounds, about 2,000 (36%) were called active. Inconclusive results (about 18%) are left out. Rule as the data show it: active = normalized growth mostly below about 0.91 (no sharp cut-off); inconclusive = no clear call, values can overlap the other calls; inactive = mostly above about 0.92. This is one part of the list.

Experiment: chemical genetic growth profiling, strain panel (AID 1159580);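 also: tested at 20 µM; growth read once vehicle control cultures reached saturation at 30 °C; 1 = growth at the plate median or of vehicle wells; lower values mean less growth of the strain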
Conditions: growth OD

Measured: normalized growth

CCCCCCCCCCCC[C@H](C(=O)O)[C@@H](C)C(=O)O
inactive: S. cerevisiae deletion strains, locus YJR075W, strain HOC1, hits give low values 1.07 | S. cerevisiae deletion strains, locus YKL009W, strain mrt4, hits give low values 0.946 | S. cerevisiae deletion strains, locus YKL068W, hits give low values 0.996 | S. cerevisiae deletion strains, locus YKL085W, strain MDH1 (second series), hits give low values 0.975 | S. cerevisiae deletion strains, locus YKL085W, strain MDH1, hits give low values 0.975 | S. cerevisiae deletion strains, locus YKL160W, strain elf1, hits give low values 1 | S. cerevisiae deletion strains, locus YKL190W, strain CNB1, hits give low values 0.99 | S. cerevisiae deletion strains, locus YKR001C, strain vps1, hits give low values 0.982 | S. cerevisiae deletion strains, locus YKR026C, strain gcn3, hits give low values 0.965 | S. cerevisiae deletion strains, locus YKR091W, strain srl3, hits give low values 0.974 | S. cerevisiae deletion strains, locus YLL001W, strain dnm1, hits give low values 1.01 | S. cerevisiae deletion strains, locus YLL026W, hits give low values 0.987 | S. cerevisiae deletion strains, locus YLL041C, strain sdh2, hits give low values 0.973 | S. cerevisiae deletion strains, locus YLR027C, strain aat2, hits give low values 0.992 | S. cerevisiae deletion strains, locus YLR039C, strain RIC1, hits give low values 1.04 | S. cerevisiae deletion strains, locus YLR058C, strain SHM2, hits give low values 0.994 | S. cerevisiae deletion strains, locus YLR102C, strain apc9, hits give low values 1.01 | S. cerevisiae deletion strains, locus YLR113W, strain HOG1, hits give low values 0.903 | S. cerevisiae deletion strains, locus YLR221C, strain rsa3, hits give low values 1 | S. cerevisiae deletion strains, locus YLR258W, strain gsy2, hits give low values 0.979 | S. cerevisiae deletion strains, locus YLR262C, strain YPT6 (second series), hits give low values 0.934 | S. cerevisiae deletion strains, locus YLR262C, strain YPT6, hits give low values 1.12 | S. cerevisiae deletion strains, locus YLR268W, strain sec22, hits give low values 1.02 | S. cerevisiae deletion strains, locus YLR320W, strain mms22, hits give low values 1.01 | S. cerevisiae deletion strains, locus YLR330W, strain CHS5, hits give low values 0.986 | S. cerevisiae deletion strains, locus YLR342W, strain FKS1 (second series), hits give low values 1.02 | S. cerevisiae deletion strains, locus YLR342W, strain FKS1, hits give low values 0.986 | S. cerevisiae deletion strains, locus YLR357W, strain rsc2, hits give low values 0.994 | S. cerevisiae deletion strains, locus YLR370C, strain arc18, hits give low values 0.975 | S. cerevisiae deletion strains, locus YLR371W, strain rom2, hits give low values 1.01 | S. cerevisiae deletion strains, locus YLR384C, strain iki3, hits give low values 0.974 | S. cerevisiae deletion strains, locus YLR418C, strain cdc73, hits give low values 1.02 | S. cerevisiae deletion strains, locus YML016C, strain PPZ1, hits give low values 0.982 | S. cerevisiae deletion strains, locus YML032C, strain rad52, hits give low values 1.01 | S. cerevisiae deletion strains, locus YML120C, strain ndi1, hits give low values 0.991 | S. cerevisiae deletion strains, locus YML124C, strain tub3, hits give low values 0.998 | S. cerevisiae deletion strains, locus YMR058W, strain fet3, hits give low values 0.998 | S. cerevisiae deletion strains, locus YMR078C, strain ctf18, hits give low values 0.995 | S. cerevisiae deletion strains, locus YMR125W, strain sto1, hits give low values 0.98 | S. cerevisiae deletion strains, locus YMR129W, hits give low values 0.971 | S. cerevisiae deletion strains, locus YMR205C, strain PFK2, hits give low values 1 | S. cerevisiae deletion strains, locus YMR223W, strain ubp8, hits give low values 1.03 | S. cerevisiae deletion strains, locus YMR263W, strain SAP30, hits give low values 0.996 | S. cerevisiae deletion strains, locus YMR307W, strain GAS1, hits give low values 1.06 | S. cerevisiae deletion strains, locus YNL067W, strain RPL9B, hits give low values 1.01 | S. cerevisiae deletion strains, locus YNL071W, strain lat1, hits give low values 0.968 | S. cerevisiae deletion strains, locus YNL128W, strain TEP1, hits give low values 1.01 | S. cerevisiae deletion strains, locus YNL153C, strain GIM3, hits give low values 0.994 | S. cerevisiae deletion strains, locus YNL183C, strain NPR1, hits give low values 0.91 | S. cerevisiae deletion strains, locus YNL209W, strain ssb2, hits give low values 0.995 | S. cerevisiae deletion strains, locus YNL233W, strain BNI4, hits give low values 1 | S. cerevisiae deletion strains, locus YNL248C, strain rpa49, hits give low values 1 | S. cerevisiae deletion strains, locus YNL250W, strain rad50, hits give low values 1.02 | S. cerevisiae deletion strains, locus YNL271C, strain bni1, hits give low values 1.01 | S. cerevisiae deletion strains, locus YNL298W, strain CLA4, hits give low values 0.972 | S. cerevisiae deletion strains, locus YNL307C, strain MCK1, hits give low values 1.01 | S. cerevisiae deletion strains, locus YNL322C, strain KRE1 (second series), hits give low values 0.968 | S. cerevisiae deletion strains, locus YNL322C, strain KRE1, hits give low values 0.989 | S. cerevisiae deletion strains, locus YNR049C, strain mso1, hits give low values 0.979 | S. cerevisiae deletion strains, locus YNR052C, strain pop2, hits give low values 1.02 | S. cerevisiae deletion strains, locus YOL006C, strain TOP1, hits give low values 1.04 | S. cerevisiae deletion strains, locus YOL012C, strain htz1 1.2 | S. cerevisiae deletion strains, locus YOL147C, strain pex11, hits give low values 0.997 | S. cerevisiae deletion strains, locus YOR001W, strain rrp6, hits give low values 0.984 | S. cerevisiae deletion strains, locus YOR061W, strain CKA2, hits give low values 0.994 | S. cerevisiae deletion strains, locus YOR069W, strain VPS5, hits give low values 0.989 | S. cerevisiae deletion strains, locus YOR070C, strain gyp1, hits give low values 0.987 | S. cerevisiae deletion strains, locus YOR080W, strain dia2, hits give low values 0.962 | S. cerevisiae deletion strains, locus YOR083W, strain WHI5, hits give low values 1.01 | S. cerevisiae deletion strains, locus YOR106W, strain vam3, hits give low values 1.02 | S. cerevisiae deletion strains, locus YOR136W, strain idh2, hits give low values 1.03 | S. cerevisiae deletion strains, locus YOR144C, strain elg1, hits give low values 1 | S. cerevisiae deletion strains, locus YOR184W, strain ser1, hits give low values 1.04 | S. cerevisiae deletion strains, locus YOR231W, strain MKK1, hits give low values 0.963 | S. cerevisiae deletion strains, locus YOR265W, strain rbl2, hits give low values 0.985 | S. cerevisiae deletion strains, locus YOR270C, strain vph1, hits give low values 1.02 | S. cerevisiae deletion strains, locus YOR290C, strain snf2, hits give low values 1 | S. cerevisiae deletion strains, locus YOR316C, strain cot1, hits give low values 1.01 | S. cerevisiae deletion strains, locus YPL051W, strain arl3, hits give low values 0.983 | S. cerevisiae deletion strains, locus YPL055C, strain LGE1, hits give low values 1.03 | S. cerevisiae deletion strains, locus YPL078C, strain atp4, hits give low values 0.971 | S. cerevisiae deletion strains, locus YPL106C, strain sse1, hits give low values 0.952 | S. cerevisiae deletion strains, locus YPL240C, strain hsp82, hits give low values 0.973 | S. cerevisiae deletion strains, locus YPL241C, strain CIN2, hits give low values 0.99 | S. cerevisiae deletion strains, locus YPL256C, strain CLN2, hits give low values 0.949 | S. cerevisiae deletion strains, locus YPR119W, strain clb2, hits give low values 0.986 | S. cerevisiae deletion strains, locus YPR141C, strain kar3, hits give low values 1.03 | S. cerevisiae deletion strains, locus YPR163C, strain tif3, hits give low values 1.02 | S. cerevisiae deletion strains, locus YPR167C, strain met16, hits give low values 1.01 | S. cerevisiae deletion strains, strain wtn01, hits give low values 1.01 | S. cerevisiae strains, strain wild type, hits give low values 0.992
active: S. cerevisiae deletion strains, locus YMR231W, strain pep5, hits give low values 0.927
